Test results published in the supplement of paper PMC11026393.

Experiments:
Experiment in all cases: difference in mean normalized H2B-mRuby nuclear fluorescence intensity relative to DMSO control (normalized intensity difference (DMSO = 0)); higher = stronger increase in transgene reporter fluorescence
Details in all cases: 24 h
H1299 = tested on: H1299
Procedure, shortened: (§1)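 What the table gives is the change in mean per-nucleus normalized H2B-mRuby intensity against DMSO-treated cells. It was measured in H2B-mRuby2-expressing cancer cell lines after 24 h of drug treatment at equal DMSO, imaged unstained on a Leica DMI8 at 541–551 nm excitation and 565–605 nm emission over about 3 repeats of 4 fields each.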

LN-18 = tested on: LN-18
Procedure, shortened: as §1

SK-OV-3 = tested on: SK-OV-3
Procedure, shortened: as §1

For `COC(=O)c1ccc([C@H]2c3[nH]c4ccccc4c3C[C@H](C(=O)OC)N2C(=O)CCl)cc1` (concentration unit: nM), the difference (H1299; concentration: 25) was 0.0419, the difference (H1299; concentration: 100) was 0.0844 and the difference (H1299; concentration: 250) was 0.00407. It also gave a difference (H1299; concentration: 500) of 0.231 and a difference (H1299; concentration: 1000) of 0.121.
In the case of `COc1cc2ncnc(Nc3ccc(F)c(Cl)c3)c2cc1OCCCN1CCOCC1` (concentration unit: uM), the difference (H1299; concentration: 1) is reported as -0.0187, the difference (H1299; concentration: 2.5) is reported as 0.0302 and the difference (H1299; concentration: 5) is reported as -0.00342. The difference (H1299; concentration: 10) was 0.0329, the difference (H1299; concentration: 20) was 0.0679 and the difference (LN-18; concentration: 1) was 0.099. For the same compound, the difference (LN-18; concentration: 2.5) was 0.00859, the difference (LN-18; concentration: 5) was 0.0147 and the difference (LN-18; concentration: 10) was 0.0212. For the same compound, the difference (LN-18; concentration: 20) was 0.00315, the difference (SK-OV-3; concentration: 1) was 0.00612 and the difference (SK-OV-3; concentration: 2.5) was -0.00968. It also gave a difference (SK-OV-3; concentration: 5) of 0.0329, a difference (SK-OV-3; concentration: 10) of 0.0831 and a difference (SK-OV-3; concentration: 20) of 0.0836.
Compound `Nc1ncn([C@@H]2O[C@H](CO)[C@@H](O)[C@H]2O)c(=O)n1` (concentration unit: uM) has a difference (LN-18; concentration: 1) of 0.03, a difference (LN-18; concentration: 2.5) of 0.0353 and a difference (LN-18; concentration: 5) of 0.0211. For the same compound, the difference (LN-18; concentration: 10) was 0.0474, the difference (LN-18; concentration: 20) was 0.00195 and the difference (SK-OV-3; concentration: 1) was 0.0139. It also gave a difference (SK-OV-3; concentration: 2.5) of -0.0364, a difference (SK-OV-3; concentration: 5) of 0.0517 and a difference (SK-OV-3; concentration: 10) of 0.126. For the same compound, the difference (SK-OV-3; concentration: 20) was 0.105.
`COc1cc2nccc(Oc3ccc(NC(=O)C4(C(=O)Nc5ccc(F)cc5)CC4)cc3)c2cc1OC` (concentration unit: uM) was tested, and the difference (H1299; concentration: 0.5) was 0.0394, the difference (H1299; concentration: 1) was -0.122 and the difference (H1299; concentration: 2.5) was -0.0701. It also gave a difference (H1299; concentration: 5) of 0.0398 and a difference (H1299; concentration: 10) of 0.0491.
In the case of `Cc1[nH]c2ccccc2c1CCNCc1ccc(/C=C/C(=O)NO)cc1` (concentration unit: nM), the difference (LN-18; concentration: 10) is reported as 0.22, the difference (LN-18; concentration: 50) is reported as 0.459 and the difference (LN-18; concentration: 100) is reported as 0.491. It also gave a difference (LN-18; concentration: 250) of 0.528, a difference (LN-18; concentration: 500) of 0.494 and a difference (SK-OV-3; concentration: 10) of 0.269. It also gave a difference (SK-OV-3; concentration: 50) of 1.12, a difference (SK-OV-3; concentration: 100) of 1.16 and a difference (SK-OV-3; concentration: 250) of 1.1. For the same compound, the difference (SK-OV-3; concentration: 500) was 1.13.
Compound `CNC(=O)c1ccccc1Sc1ccc2c(/C=C/c3ccccn3)n[nH]c2c1` (concentration unit: uM) has a difference (H1299; concentration: 1) of -0.0324, a difference (H1299; concentration: 2.5) of 0.0393 and a difference (H1299; concentration: 5) of 0.159. The difference (H1299; concentration: 10) was 0.14 and the difference (H1299; concentration: 20) was 0.156.
`CO[C@H]1/C=C\C=C(/C)C(=O)NC2=CC(=O)C(NCCN(C)C)=C(C[C@@H](C)C[C@H](OC)[C@H](O)[C@@H](C)/C=C(\C)[C@@H]1OC(N)=O)C2=O` (concentration unit: nM) gave a difference (H1299; concentration: 5) of 0.0988, a difference (H1299; concentration: 25) of 0.27 and a difference (H1299; concentration: 50) of 0.565. It also gave a difference (H1299; concentration: 100) of 0.538 and a difference (H1299; concentration: 500) of 0.571.
With `Cc1nc(Nc2ncc(C(=O)Nc3c(C)cccc3Cl)s2)cc(N2CCN(CCO)CC2)n1` (concentration unit: nM) the difference (LN-18; concentration: 25) was 0.0292, the difference (LN-18; concentration: 100) was 0.0217 and the difference (LN-18; concentration: 250) was 0.0754. For the same compound, the difference (LN-18; concentration: 1000) was 0.0482, the difference (LN-18; concentration: 2500) was -0.0509 and the difference (SK-OV-3; concentration: 25) was 0.111. The difference (SK-OV-3; concentration: 100) was 0.606, the difference (SK-OV-3; concentration: 250) was 0.528 and the difference (SK-OV-3; concentration: 1000) was 0.636. It also gave a difference (SK-OV-3; concentration: 2500) of 0.551.
